SMILES strings stand for the structures. The campaign covered roughly 420,000 compounds. About 540 (0.13%) were called active. Cut-off read from the data, not from the text of the source: active = activity change below about -50%; inconclusive = mostly about -30% to -49%; inactive = weaker than that. Many of the other results were omitted from the sample, so actives are more common in it than they were.

For this assay, the target named is Phosphatidylinositol 4-kinase type 2-alpha (Homo sapiens) (UniProt Q9BTU6). As to the kind of experiment: qHTS for small molecular inhibitors of PI4K2A.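 Note: -100% = wells without enzyme as full effect.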 To be noted: purified PI4K2A, ADP-Glo luminescence, 1 h; at 76.9 µM, hits give low values. Put shortly: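 ADP-Glo luminescence measured ADP generated by PI4K2A enzyme (4 ug/mL before mixing) with 1.2 mM PI substrate (pre-mix) and 300 microM ATP (pre-mix). Tris pH7.5 buffer with MgCl2, Triton X-100; 1 h reaction at ambient temperature.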
Sequence of Phosphatidylinositol 4-kinase type 2-alpha (Homo sapiens) (Q9BTU6 whole entry, looked up): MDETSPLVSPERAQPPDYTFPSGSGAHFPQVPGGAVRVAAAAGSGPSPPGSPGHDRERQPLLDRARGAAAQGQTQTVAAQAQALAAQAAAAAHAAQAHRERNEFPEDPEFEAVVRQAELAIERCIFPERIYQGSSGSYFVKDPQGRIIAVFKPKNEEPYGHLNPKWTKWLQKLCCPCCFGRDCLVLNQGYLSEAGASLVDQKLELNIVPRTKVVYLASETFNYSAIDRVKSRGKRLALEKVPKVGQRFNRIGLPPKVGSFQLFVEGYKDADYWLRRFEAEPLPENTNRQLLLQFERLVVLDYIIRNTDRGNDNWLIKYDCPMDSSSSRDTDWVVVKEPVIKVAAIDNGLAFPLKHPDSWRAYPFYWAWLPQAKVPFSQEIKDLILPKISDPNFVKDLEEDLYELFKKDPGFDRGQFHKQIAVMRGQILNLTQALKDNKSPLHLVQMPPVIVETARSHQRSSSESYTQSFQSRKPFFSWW
On the technique in general: qHTS replaces the single test concentration by a dilution series.
In the case of `CCOc1ccc(C(NC(=O)c2cc(OC)c(OC)c(OC)c2)c2cc(Cl)c3cccnc3c2O)cc1` (stereo unspecified), the activity change, negative = inhibition was -3.07% (inactive).

In the case of `CCCCNC(=O)c1ccc2c(c1)NC(=O)C(C(C)C)N2` (stereo unspecified), the activity change, negative = inhibition was -1.85% (inactive). Regarding `Cc1ccc(NC(=O)Cn2cnc3nc4c(cc3c2=O)CCCC4)cc1Cl`, the activity change, negative = inhibition is 2.6% (inactive). The result for `O=C(OCCN1CCOCC1)c1cccnc1Nc1cccc(C(F)(F)F)c1` reads 1.58% (inactive); that for `Cc1oc2ncnc(N3CCOCC3)c2c1C(=O)NCCc1ccccc1`, 5.54% (inactive); that for `CCc1ccc(NC(=O)CCS(=O)(=O)c2cc3c(cc2Cl)NC(=O)CO3)cc1`, 0.699% (inactive). The result for `COc1ccc(CNC(=O)c2cc3cccc(OC)c3oc2=O)cc1` reads 3.69% (inactive); that for `O=C(NCC(c1cccnc1)N1CCc2ccccc21)c1cccc(C(F)(F)F)c1` (stereo unspecified), -0.743% (inactive).

With `CSc1ccccc1-c1nnc(NC(=O)c2ccc3c(c2)OCCO3)o1`, the activity change, negative = inhibition was 3.71% (inactive).

`O=C(NC1CC(=O)N(c2ccccc2)C1)c1ccco1` (stereo unspecified): the activity change, negative = inhibition was -1.35% (inactive). Turning to `O=C(Nc1ccc(Br)cc1)c1ccc(Br)c(S(=O)(=O)NCc2ccccc2)c1`, the activity change, negative = inhibition was -0.252% (inactive).

Consider `CCc1ccccc1NC(=O)c1sc2nc3c(cc2c1N)CN(Cc1ccccc1)CC3`, for which the activity change, negative = inhibition is -2.17% (inactive).

As for `Nc1ncnc2c1cnn2C1CC(O)C(CO)O1` (stereo unspecified), the activity change, negative = inhibition is -25.1% (inactive). With `CCC(C)Cn1c(O)cc2nn(-c3nc4ccccc4s3)c(=O)c-2c1C` (stereo unspecified) the figure was -52% (active); with `CCCn1c(=O)c2[nH]c(-c3ccc(OCC(=O)NCCN)cc3)nc2n(CCC)c1=O`, -1.34% (inactive).

In the case of `Cc1ccc(-n2ncc3c(N4CCC(C(N)=O)CC4)ncnc32)cc1`, the activity change, negative = inhibition is -0.0422% (inactive). With `N#CCCN(C(=O)COC(=O)c1ccc2c(c1)OCCO2)c1ccccc1` the figure was 3.66% (inactive). As for `COc1cc(C(=O)N2CCN(c3ccc(Nc4ccc(C)cc4)nn3)CC2)cc(OC)c1OC`, the activity change, negative = inhibition was 1.58% (inactive). The result for `COC(=O)c1ccc(OC)c(Cn2c(=O)n(Cc3ccccc3)c(=O)c3c2c2cc(OC)ccc2n3C)c1` reads 4.84% (inactive). As for `Cc1nnc(C(=O)NC(C)(C)c2nc(C(=O)NCc3ccc(F)cc3)c(O)c(=O)n2C)o1`, the activity change, negative = inhibition was -1.36% (inactive).

In the case of `CC1(C)OC[C@@H](COC(=O)CCc2ccc(OC[C@@H](O)CNCCNC(=O)N3CCOCC3)cc2)O1`, the activity change, negative = inhibition is 2.53% (inactive). As to `O=C(C1CC1)N1CCc2cc(Br)cc(S(=O)(=O)N3CCN(c4ccccc4F)CC3)c21`, the activity change, negative = inhibition is -2.46% (inactive). With `CNC(=O)c1ccc(-c2nc(CN3CCc4ccccc43)c(C)o2)cc1` the figure was 2.42% (inactive); with `COc1cc(CNC(=O)c2cc3n(n2)CCCN(Cc2cccc(F)c2)C3=O)cc(OC)c1OC`, -0.346% (inactive); with `CCC(C(=O)Nc1cccc(-c2nc3cccnc3s2)c1C)c1ccccc1` (stereo unspecified), 6.98% (inactive).

Turning to `COC(=O)CN1C(=O)CSc2ccc(S(=O)(=O)Nc3cc(C)ccc3C)cc21`, the activity change, negative = inhibition is -1.14% (inactive). `COc1ccc(-c2cc(=O)oc3cc(OC(C)C(=O)NCC4CCC(C(=O)O)CC4)ccc23)cc1` (stereo unspecified): the activity change, negative = inhibition was -0.472% (inactive). As for `CCC(=O)Nc1cccc(-c2nc3cc(C)ccc3o2)c1`, the activity change, negative = inhibition is -9.07% (inactive). With `Cc1ccc(Cc2c(-c3ccco3)nc3ccc(Cl)cn23)cc1` the figure was -30% (inactive); with `CCCCOc1ccc(CNC(=O)c2ccc3c(c2)N(C)C(=O)C2CCCCN32)cc1` (stereo unspecified), 1.06% (inactive).

For the compound `COc1cc(OC)c(OC)cc1/C=C/c1nc2cc3ccccc3cc2c(=O)n1-c1ccc(F)c(Cl)c1`, the activity change, negative = inhibition is 1.51% (inactive).

(Values after PubChem BioAssay AID1346378 (National Center for Advancing Translational Sciences (NCATS), 2018).)
